Most compounds without a hit are left out; they make up all but 6% or so of the library.
D1 agonist: agonists of human D1 dopamine receptor; P21728; HEK293 T-REx D1 cells, calcium flux, agonist mode; activation, % at 2 µM; 360,000 tested, 1% active; in the data active = activation above about 30%; also: 0% is about no effect
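Agonism was scored from calcium flux recorded over 180 s (1 read/s) after pintool compound addition, following a 10-cycle baseline. Cells were inducible force-coupled HEK293 TREx D1, plated overnight at 30 C and loaded with no-wash calcium dye.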
D1 antagonist: antagonists of human D1 dopamine receptor. HEK293 TREx D1 cells, calcium flux, dopamine EC80; hits give low values. AID 504652. 360,000 tested, 3.2% active. P21728. activity change, negative = inhibition, % at 10 µM; in the data active = activity change below about -30%; also: % is scaled to controls: 0 for no effect and ±100 for the full control effect
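Kinetic fluorescence of a calcium dye serves as the read-out. D1-expressing Hek293 Trex cells, induced overnight at 30 C, are exposed to compound for 180 s before an EC80 dopamine addition, then read 180 s further.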
DRD3 agonist: D3 dopamine receptor (human) agonism. P35462. D3R DiscoveRx beta-arrestin cells, luminescence, 90 min. max activation, %. 410,000 tested, 0.58% active. AID 652048; in the data active = max activation above about 30%; also: 0% is about no effect
Target sequence (P35462 whole entry, looked up): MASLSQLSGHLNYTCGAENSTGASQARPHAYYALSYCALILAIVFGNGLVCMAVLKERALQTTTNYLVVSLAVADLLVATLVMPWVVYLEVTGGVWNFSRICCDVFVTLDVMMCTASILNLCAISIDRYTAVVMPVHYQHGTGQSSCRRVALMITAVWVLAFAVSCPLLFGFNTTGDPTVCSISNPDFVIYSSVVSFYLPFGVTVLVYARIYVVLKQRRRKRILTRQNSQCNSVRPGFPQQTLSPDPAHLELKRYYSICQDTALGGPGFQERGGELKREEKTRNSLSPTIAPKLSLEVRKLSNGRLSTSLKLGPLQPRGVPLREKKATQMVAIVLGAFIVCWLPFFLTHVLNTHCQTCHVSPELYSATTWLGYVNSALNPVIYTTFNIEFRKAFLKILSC
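Agonist-mode cell screen: cells plated at 1500/well and incubated overnight at 37 °C, then exposed to library compounds for 90 min at 37 °C. Detection reagent was added for 30–60 min at room temperature, and luminescence was read.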
D1 potentiator: enhances dopamine response at the human D1 receptor. P21728. HEK293 TREx D1 cells, calcium flux, dopamine EC20 potentiation. potentiation, % at 10 µM. 360,000 tested, 0.036% active. AID 504651; in the data active = potentiation above about 30%; also: 0% is about no effect
Chronic BCR inh: inhibitors of chronic active B-cell receptor signaling | ABC-DLBCL IkBa-CBG/CBR reporter, luminescence ratio, 4 h | Potency, µM (highest dose often 46.1 µM), for the others: at the top dose activity change, negative = inhibition, actives largely listed as inhibitors | 340,000 tested, 0.05% active; active = well fitted inhibition curve with a large enough effect in the signal ratio, with a control signal flat, not every such curve was filed as active; inconclusive = small, poorly fitted or top-dose-only effect, or effect the other way, or a change in a side signal; the % refers to the signal ratio;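 also: potency is read from the fitted curve at half-maximal effect; plate controls were basal doxycycline-induced cells for no effect and cells given 10 µM MG132 for full effect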
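Concentration-response series (up to 46 uM) were applied to TMD8 dual-reporter cells for 4 h at 37C with doxycycline. Green/red ratio, after filter-overlap correction, defined %Activity; red signal alone was normalised to basal cells and zero luminescence.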
DRD3 antagonist: blocks the human D3 dopamine receptor; P35462; D3R cells, DiscoveRx beta-arrestin luminescence, antagonist mode; hits give low values; 360,000 tested, 2.5% active; AID 652054; max response, negative = inhibition, %; in the data active = max response below about -50%; inconclusive = no clear call, values can overlap the other calls; also: % is scaled to controls: 0 for no effect and ±100 for the full control effect
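Cells expressing the human receptor were seeded at 1500 cells/well, incubated overnight at 37 degrees C in 5% CO2, then exposed to library compounds with dopamine controls for 90 minutes at 37 degrees C before luminescent detection.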
* = called active by the depositor; u = inconclusive; x = not tested or not shown.

SMILES	D1 agonist	D1 antagonist	DRD3 agonist	D1 potentiator	Chronic BCR inh	DRD3 antagonist
COc1cc(CN2CCC(C(=O)NC(c3ccc(-c4ccccc4)cc3)c3cnccn3)CC2)cc(OC)c1 (stereo not given)	x	x	-10	x	x	-54*
O=C(NCCCN1CCCC1=O)c1ccc2c(c1)NC(=O)c1ccccc1S2	1	-32*	-1	x	3%	13
O=c1[nH]c2ccc(S(=O)(=O)N3CCN(S(=O)(=O)c4ccc5c(c4)OCCO5)CC3)cc2[nH]c1=O	1	-17	x	-2	x	x
CC1(Oc2cccc(F)c2)CCN(Cc2ccc(-c3ccccc3)o2)C1 (stereo not given)	x	x	-19	x	x	u
Cc1ccc(S(=O)(=O)CCC(=O)c2ccc(O)cc2O)cc1	4	-4	5	-2	u	-59*
CCCOc1cccc(C2c3c(oc4ccc(F)cc4c3=O)C(=O)N2Cc2ccc3c(c2)OCO3)c1 (stereo not given)	0	6	3	-4	x	x
Cc1cccc(NC(=O)Cn2c(O)c(N=NC(=O)c3ccccc3O)c3ccccc32)c1	3	-16	-9	-5	u	-71*
CCCC(=O)Nc1ccc2c(c1)nc(CN1CCCC1)n2C	-1	x	-5	1	-9%	0
COc1ccc(C(=O)OCC(=O)Nc2ccccc2)cc1[N+](=O)[O-]	6	-12	-3	2	u	-3
COc1ccc(NC(=O)Nc2cccc(C(F)(F)F)c2)cn1	18	-30*	-6	5	17%	-6
CCC(=O)c1ccc2ncccc2c1	0	-30*	-1	-8	-1%	8
COc1cc(NC(=O)CC2C(=O)OCCN2Cc2ccccc2)cc(OC)c1 (stereo not given)	0	-12	8	-4	x	x
CC(C)(C)c1ccc(/C=C2\Oc3cc(O)ccc3C2=O)cc1	11	-46*	3	-3	u	29
COc1ccc(NC(=O)CN2CCC(C(N)=O)(N3CCCCC3)CC2)c(OC)c1	0	-37*	2	-8	-6%	14
CCCNC(=O)COC(=O)c1cc(C)nc2ccccc12	2	5	0	0	2%	-2
Cc1ccc([N+](=O)[O-])cc1NC(=O)Nc1cccc(F)c1	25	-51*	-2	-6	0%	-7
O=C(CCCN1C(=O)c2cccnc2C1=O)Nc1ccc(Br)cc1	-1	-55*	-7	-5	0%	-9
COc1ccc(OCCN2CCN(C(=O)c3ccc(OC)cc3)CC2)cc1	10	-15	92*	-4	0%	0
O=C(c1ccc(CS(=O)Cc2cccc(Cl)c2)o1)N1CCN(c2ccc(F)cc2)CC1 (stereo not given)	x	x	-3	x	x	27
CCc1nc2c(OCc3ccccc3)cccn2c1N(C)C(=O)C(C)C	x	x	-22	x	x	0
COc1cccc(N2CCN(Cc3nc(N)nc(Nc4ccccc4)n3)CC2)c1	0	-15	-7	-5	-12%	u
Nc1ccc(N2CCN(CCCCN3C(=O)C4CCCN4C3=O)CC2)cc1 (stereo not given)	4	5	-4	-11	-11%	-16
CSc1ccc(CCNC(=O)C2=C(C)C(=O)OC23CCCCC3)cc1	2	-8	-4	-4	x	x
C=CCn1c(SCc2ccc(C#N)cc2)nnc1-c1cccc(Cl)c1	-4	-39*	-3	-3	3%	0
Cc1ccc(N2CC(C(=O)OCC(=O)c3ccc(F)cc3)CC2=O)cc1 (stereo not given)	0	-26	7	-3	-5%	10
SMILES	D1 agonist	D1 antagonist	DRD3 agonist	D1 potentiator	Chronic BCR inh	DRD3 antagonist
Cc1ccccc1OCC(O)CNCCOc1ccc(C(N)=O)cc1 (stereo not given)	x	x	-19	x	x	x
C[C@@H]1CN([C@H](C)CO)C(=O)c2c(c3ccccc3n2C)-c2ccccc2CO[C@H]1CN(C)S(=O)(=O)c1cn(C)cn1	x	x	-1	x	x	-7
NC(=O)NC(=O)COC(=O)c1cccnc1Nc1ccccc1F	5	4	3	0	u	-4
c1ccc(-n2cnnn2)cc1	x	x	-16	x	x	x
O=C(Nc1nc2c(s1)CCCC2)c1cc(-c2ccccc2)nc2ccccc12	32*	9	-8	5	u	-81*
O=C(CS(=O)c1cccc(C(F)(F)F)c1)Nc1ccccc1Cl (stereo not given)	4	-47*	-7	-8	-10%	-7
O=[N+]([O-])c1ncccc1OCc1ccc(-c2ccccc2)cc1	6	-33*	3	-7	u	-10
COc1ccc(NC(=O)CCc2nnc3n(CC(C)C)c(=O)c4ccccc4n23)cc1	-1	3	14	0	x	x
CCn1cc(C(=O)N(C)Cc2ccccc2)c(=O)c2cc(S(=O)(=O)N3CCCCC3)ccc21	1	-23	-11	2	x	x
CCOc1ccccc1CNC(=O)c1sc2ncccc2c1-n1cccc1	4	6	-1	-2	x	x
COc1ccccc1N/C(N)=N/c1nc(CSc2nc3ccccc3s2)cc(=O)[nH]1	5	-31*	x	4	0%	x
CCc1ccc(NC(=O)NNC(=O)CCc2ccccc2)cc1	1	-61*	-16	-5	0%	-7
CCOc1ccc(C(=O)Nc2ccc(Cl)c(-c3nc4cc(C)cc(C)c4o3)c2)cc1	6	2	4	2	x	x
O/N=C/CCn1c(=S)sc2ccccc21	1	2	-8	-7	0%	-51*
COc1cccc(NC(=O)Cn2nnc(C(=O)Nc3ccccc3)c2N)c1	2	6	1	-6	14%	-21
Cc1c(OC(C)C(=O)NC2CC(C)(C)NC(C)(C)C2)ccc2c3c(c(=O)oc12)CCC3 (stereo not given)	2	-49*	1	-5	u	-4
Cc1ccc(-n2c(C)c(C)c3c(NCCN(C)C)ncnc32)cc1	0	-38*	4	-10	u	10
CC1O[C@@H](OCC2O[C@@H](Oc3cc(O)c4c(c3)OC(c3ccc(O)cc3)CC4=O)[C@H](O)[C@@H](O)[C@@H]2O)[C@H](O)[C@H](O)[C@H]1O (stereo not given in full)	3	12	-24	-5	6%	-58*
CNc1nc(-c2ccc(OC)cc2)c(-c2ccc(OC)cc2)s1	3	-14	49*	-8	u	-7
O=C(COC(=O)/C=C/c1ccc(C(F)(F)F)cc1)NC1CCCC1	5	-49*	1	-8	-1%	1
CCCc1c(C(=O)N/N=C(\C)c2ccc(O)cc2)nnn1-c1nonc1N	9	3	-3	-5	2%	-10
